# CRFR2-BP antag: antagonists of CRF-BP/CRF-R2 complex, primary screen, cell-based, HEK293, calcium dye fluorescence, uHTS. CRF-induced calcium fluorescence. AID 588475, 2011. 350,000 tested, 0.59% active. inhibition, % at 11.8 µM;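 active means inhibition of the ligand-induced calcium signal above about 50% at the single tested concentration, limit read from the data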
# RTF Ca sens act: cardiac RTF calcium sensitivity activators, primary screen, biochemical, IANBD-TnC fluorescence, EC20 calcium; Troponin I, cardiac muscle (Homo sapiens) + Troponin T, cardiac muscle (Homo sapiens) + …; IANBD-labeled TnC RTF fluorescence at EC20 calcium; 0% EC20 calcium, 100% full calcium; activation, % at 7.2 µM; 340,000 tested, 0.24% active;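 active means activation above the mean over all tested compounds plus 3 SD, cut at about 30% in these data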;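 further: rise in fluorescence read as greater calcium sensitivity of cardiac thin filaments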
# RTF Ca sens inh: cardiac RTF calcium sensitivity inhibitors, primary screen, biochemical, IANBD-TnC fluorescence, EC70 calcium; Troponin I, cardiac muscle (Homo sapiens) + Troponin T, cardiac muscle (Homo sapiens) + …; IANBD-labeled cardiac RTF, Ca2+ fluorescence; inhibition, % at 7.15 µM; 340,000 tested, 0.12% active; AID 493244, 2011;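 active means inhibition above the mean inhibition of all tested compounds plus 3 SD, cut at about 17% in these data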;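 further: assay run at fixed EC70 calcium of 1.6 mM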
# CRFR2-BP ag: agonists of CRF-BP/CRF-R2 complex, primary screen, cell-based, HEK293, calcium dye fluorescence, uHTS. CRF-binding protein / CRF receptor 2 complex (human). calcium dye fluorescence (FLIPR); percent of saturating CRF peptide response. activation, % at 13.2 µM. 350,000 tested, 0.46% active. AID 588473, 2011;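 active means activation of at least 50%, plus an integration ratio under a set limit after plate pattern correction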
# A number is an active result; 0 = inactive; - = no result shown. Shown are actives, neighbours in structure and some others; about 1.3% of the full set was active somewhere.
SMILES,CRFR2-BP antag,RTF Ca sens act,RTF Ca sens inh,CRFR2-BP ag
CC1=C(C(=O)NCc2ccccn2)C2(CCC(C)CC2)OC1=O (stereo not given),66,0,0,0
CCOc1ccc(CC(=O)N/N=C(\C)c2cccnc2)cc1,0,0,0,0
Cc1ccc(S(=O)(=O)N(CC(=O)N=Nc2c(O)[nH]c3ccccc23)c2ccc(C)c(C)c2)cc1,67,0,0,0
O=C(CC1SCCNC1=O)Nc1cccc([N+](=O)[O-])c1 (stereo not given),0,0,0,0
Cn1cccc1/C=C1/SC(=S)N(CC(=O)O)C1=O,0,0,0,0
CCC(C(=O)NCCc1ccc(OC)cc1OC)n1nc(C)n2c(cc3occc32)c1=O (stereo not given),0,0,0,0
Cc1nn(Cc2c(F)c(F)c(F)c(F)c2F)c(C)c1NC(=O)c1nn(C)c(C)c1Br,0,47,0,0
CCCCn1c(N)c(N(CCC(C)C)C(=O)COC(=O)Cc2ccc(Cl)cc2)c(=O)[nH]c1=O,0,0,0,0
CC[n+]1c(/C=C2\Sc3ccccc3N2C)ccc2cccc(C)c21,0,45.7,0,124.1
CCCNc1ccc(C(=O)OCC)cc1[N+](=O)[O-],61,0,0,0
COC(=O)c1ccc(C2C(C(=O)c3cc4ccccc4o3)=C(O)C(=O)N2CCCN(C)C)cc1 (stereo not given),113.6,0,0,0
O=S(=O)(NCC1(N2CCOCC2)CCCCC1)c1ccc(Cl)cc1C(F)(F)F,0,0,0,56
CN1/C(=C\C=O)C(C)(C)c2ccccc21,0,0,0,0
O=C(NC1CCCC1)C1CCC(CNS(=O)(=O)c2ccc(F)cc2)CC1 (stereo not given),89,0,0,0
Clc1ccccc1N=Nc1ccccn1,0,0,0,63
O=S(=O)(N/N=C\c1ccc2c(c1)OCO2)c1ccc(F)cc1,0,0,0,0
O=C(COc1ccc2ccccc2c1)Nc1cccc(C(=O)Nc2ccccc2C(=O)O)c1,59,0,0,0
Cn1c(=O)c(C(=O)NCc2ccccc2Cl)c(O)c2ccccc21,64.6,0,0,0
Cc1nn(Cc2c(F)c(F)c(F)c(F)c2F)c(C)c1NC(=O)c1nn(C)cc1Br,0,0,0,0
Cc1nn(CC(=O)N(C)C2(C#N)CCCCC2)c(C)c1[N+](=O)[O-],0,0,0,111
CCCn1cc(S(=O)(=O)c2ccccc2)c(=O)c2cc(OCC)ccc21,75,0,0,0
Cn1c(=O)n(Cc2ccccc2Cl)c2ccccc21,53,0,0,0
COc1cccc(NC(=O)Nc2nc(SC)ns2)c1,0,0,0,0
O=C(NC(Nc1nc2ccc([N+](=O)[O-])cc2s1)(C(F)(F)F)C(F)(F)F)c1ccccc1Cl,0,0,0,0
Cc1cc2oc(=O)cc(-c3cc4ccccc4o3)c2cc1O,0,0,0,0
SMILES,CRFR2-BP antag,RTF Ca sens act,RTF Ca sens inh,CRFR2-BP ag
Cc1c2cc(O)c(=O)cc-2oc2cc(O)c(O)cc12,0,109,0,0
Nc1cc(=O)[nH]c(SCCOc2ccccc2)n1,0,0,0,0
O=C1S/C(=C\c2ccc(O)c([N+](=O)[O-])c2)C(=O)N1Cc1cccc([N+](=O)[O-])c1,91.7,-,-,0
c1ccc(Cc2nnc3n2CCCCC3)cc1,0,0,0,0
Cc1ccc(C2C(C(=O)c3cccs3)=C(O)C(=O)N2c2nnc(C)s2)cc1 (stereo not given),0,0,0,134
CS(=O)(=O)N(CC(=O)N1CCOCC1)c1cc(Cl)ccc1Cl,0,0,0,0
O=C1C2C3C=CC(C3)C2C(=O)N1CCCO (stereo not given),69,0,0,0
Cc1[nH][nH]c(=O)c1N=Nc1ccccc1Cl,0,0,0,0
Cc1c(OCC(=O)NCCCN2CCOCC2)ccc2c3c(c(=O)oc12)CCCC3,0,0,0,0
C(=N\Nc1ccccc1)/c1nc2ccccc2s1,0,0,0,0
O=C(OCCN1C(=O)c2cccc3c(N4CCOCC4)ccc(c23)C1=O)c1ccccc1Cl,0,112,0,170
CCOC(=O)c1c(NC(=O)c2c(Br)cnn2C)c(C#N)nn1-c1ccccc1,67,0,0,0
O=C(NNC(=S)NC(=O)c1cccs1)c1ccc(O)cc1,0,0,0,0
